The results in this text go back to PubChem BioAssay (EPA / NIEHS).

Conditions in all cases: mRNA level, 48 h; actives raise or lower the signal
Read-out in experiment [1]: Cytochrome P450 (CYP2B6), CYP2B6 (gene 1555)
Kind of experiment: LTEA_HepaRG_CYP2B6: Life Technologies and Expression Analysis (LTEA) Assay for Cytochrome P450 (CYP2B6) using HepaRG (AID 2283481). The essentials:
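Human HepaRG, 48 h dosing, 0.5% DMSO vehicle, top dose 100 uM. CYP2B6 transcript by qRT-PCR, housekeeping-normalized, bidirectional curve fit.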

Read-out in the next experiment: CYP2C8 (gene 1558)
In words: LTEA_HepaRG_CYP2C8: Life Technologies and Expression Analysis (LTEA) Assay for CYP2C8 using HepaRG (AID 2283483). The method, boiled down: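 HepaRG (human liver line), 48 h chemical exposure, 8-pt half-log series from 100 uM, 0.5% DMSO vehicle. Readout: CYP2C8 transcript by qRT-PCR, housekeeping-normalized. Bidirectional fit vs DMSO baseline.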

Read-out in a further experiment: CYP2C9 (gene 1559)
In words: LTEA_HepaRG_CYP2C9: Life Technologies and Expression Analysis (LTEA) Assay for CYP2C9 using HepaRG (AID 2283484). The essentials: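 HepaRG, 48 h dosing, 8-pt half-log series, top 100 uM, 0.5% DMSO vehicle. Read-out: CYP2C9 transcript by TaqMan qRT-PCR, housekeeping-normalized (ACTB/GAPDH/POLR2A). Gain or loss fitted vs DMSO baseline.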

Read-out in the next experiment: CYP2E1 (gene 1571)
In words: LTEA_HepaRG_CYP2E1: Life Technologies and Expression Analysis (LTEA) Assay for CYP2E1 using HepaRG (AID 2283485). The method, boiled down: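 Readout is qRT-PCR of CYP2E1 mRNA, normalized to three housekeeping genes and fitted bidirectionally against 0.5% DMSO. HepaRG cells were dosed 48 h at eight concentrations, highest 100 uM with half-log dilutions.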

Read-out in a further experiment: CYP4A11 (gene 1579)
In words: LTEA_HepaRG_CYP4A11: Life Technologies and Expression Analysis (LTEA) Assay for CYP4A11 using HepaRG (AID 2283486). The essentials:
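Human hepatic HepaRG cultures receive duplicate 48 h exposures across a concentration-response series topping at 100 uM. Expression changes in CYP4A11 are measured by qRT-PCR relative to DMSO controls.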

Read-out in experiment [2]: Cytochrome P450 3A4 (Homo sapiens) (UniProt P08684)
In words: LTEA_HepaRG_CYP3A4: Life Technologies and Expression Analysis (LTEA) Assay for CYP3A4 using HepaRG (AID 2283487). The method, boiled down: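 HepaRG, 48 h exposure, 8-pt CRC from 100 uM (half-log), 0.5% DMSO, duplicates; serum-free induction medium. Readout: CYP3A4 mRNA, qRT-PCR, ACTB/GAPDH/POLR2A normalization. Bidirectional fit vs DMSO.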

Read-out in experiment [3]: DNA damage-inducible transcript 3 (DDIT3), DDIT3 (gene 1649)
Kind of experiment: LTEA_HepaRG_DDIT3: Life Technologies and Expression Analysis (LTEA) Assay for DNA damage-inducible transcript 3 (DDIT3) using HepaRG (AID 2283488). The essentials:
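Cells are human HepaRG liver cells treated for 48 h with eight half-log concentrations up to 100 uM in 0.5% DMSO. Transcript levels come from qRT-PCR normalized to three housekeeping genes, with activity fitted in both directions relative to vehicle.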

Read-out in experiment [4]: Pro-epidermal growth factor (Homo sapiens) (UniProt P01133)
In words: LTEA_HepaRG_EGF: Life Technologies and Expression Analysis (LTEA) Assay for Epidermal growth factor (EGF) using HepaRG (AID 2283489). The essentials:
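Concentration-response mRNA assay: HepaRG cells dosed 48 h (max 100 uM, 0.5% DMSO), EGF measured by qRT-PCR and normalized to ACTB/GAPDH/POLR2A.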

Read-out in experiment [5]: Early growth response protein 1 (EGR1) transcription factor, EGR1 (gene 1958)
In words: LTEA_HepaRG_EGR1: Life Technologies and Expression Analysis (LTEA) Assay for Early growth response protein 1 (EGR1) transcription factor using HepaRG (AID 2283490). The method, boiled down:
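HepaRG, 48 h exposure, 8-pt half-log series from 100 uM, 0.5% DMSO vehicle; EGR1 transcript by TaqMan qRT-PCR (Fluidigm array), housekeeping-normalized; bidirectional fit relative to DMSO baseline.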

Read-out in experiment [6]: Cytochrome P450 3A7 (Homo sapiens) (UniProt P24462)
Kind of experiment: LTEA_HepaRG_CYP3A7: Life Technologies and Expression Analysis (LTEA) Assay for CYP3A7 using HepaRG (AID 2283492). The essentials:
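qRT-PCR of CYP3A7 in HepaRG lysates after 48 h treatment; concentration-response (8 points, max 100 uM) analysed bidirectionally relative to 0.5% DMSO controls.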

Read-out in the next experiment: CYP3A5 (gene 1577)
Kind of experiment: LTEA_HepaRG_CYP3A5: Life Technologies and Expression Analysis (LTEA) Assay for CYP3A5 using HepaRG (AID 2283493). The method, boiled down: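 Human HepaRG hepatic cells receive 48 h chemical treatment at eight concentrations (half-log steps from 100 uM) in 0.5% DMSO. Expression of CYP3A5 is quantified by Fluidigm qRT-PCR and normalized to three reference genes.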

Read-out in experiment [7]: Fatty Acid-Binding Protein 1 (FABP1), FABP1 (gene 2168)
Kind of experiment: LTEA_HepaRG_FABP1: Life Technologies and Expression Analysis (LTEA) Assay for Fatty Acid-Binding Protein 1 (FABP1) using HepaRG (AID 2283494). The essentials: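 qRT-PCR readout of FABP1 transcript (normalized to three housekeeping genes) after 48 h chemical exposure of HepaRG cells; eight concentrations, half-log steps, max 100 uM, 0.5% DMSO vehicle; gain or loss fitted relative to DMSO baseline.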

Read-out in experiment [8]: Cytochrome P450 4A22 (Homo sapiens) (UniProt Q5TCH4)
In words: LTEA_HepaRG_CYP4A22: Life Technologies and Expression Analysis (LTEA) Assay for Cytochrome P450 4A22 (CYP4A22) using HepaRG (AID 2283495). The method, boiled down:
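Concentration-response (8 points, max 100 uM, 0.5% DMSO) in human HepaRG liver cells after 48 h exposure. CYP4A22 mRNA by TaqMan qRT-PCR with housekeeping-gene normalization.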

Read-out in experiment [9]: Cytochrome P450 7A1 (Homo sapiens) (UniProt P22680)
In words: LTEA_HepaRG_CYP7A1: Life Technologies and Expression Analysis (LTEA) Assay for Cytochrome P450 7A1 (CYP7A1) using HepaRG (AID 2283496). The essentials:
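HepaRG, 48 h exposure, 8-pt half-log series from 100 uM, 0.5% DMSO vehicle, duplicates. Readout: TaqMan qRT-PCR mRNA vs three housekeeping genes; bidirectional curve fit against DMSO baseline.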

Read-out in experiment [10]: Glutamate-cysteine ligase catalytic (GCLC), GCLC (gene 2729)
In words: LTEA_HepaRG_GCLC: Life Technologies and Expression Analysis (LTEA) Assay for Glutamate-cysteine ligase catalytic (GCLC) using HepaRG (AID 2283498). The essentials:
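HepaRG, 48 h exposure, 8-pt half-log series from 100 uM, 0.5% DMSO vehicle; TaqMan qRT-PCR for GCLC mRNA, housekeeping-normalized; bidirectional curve fit vs DMSO baseline.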

Read-out in experiment [11]: growth arrest and DNA damage 45 (GADD45G), GADD45G (gene 10912)
Kind of experiment: LTEA_HepaRG_GADD45G: Life Technologies and Expression Analysis (LTEA) Assay for growth arrest and DNA damage 45 (GADD45G) using HepaRG (AID 2283499). The method, boiled down: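 Concentration-response in HepaRG: 48 h dosing, 0.5% DMSO, highest level 100 uM. GADD45G expression by qRT-PCR, normalised to endogenous controls; bidirectional fit to DMSO.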

Read-out in experiment [12]: Glutamate-cysteine ligase regulatory (GCLM), GCLM (gene 2730)
In words: LTEA_HepaRG_GCLM: Life Technologies and Expression Analysis (LTEA) Assay for Glutamate-cysteine ligase regulatory (GCLM) using HepaRG (AID 2283500). The method, boiled down: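 Endpoint is GCLM transcript level by qRT-PCR, normalized to three housekeeping genes, after 48 h chemical exposure of human HepaRG cells (0.5% DMSO vehicle, top 100 uM, half-log dilutions). Fitting was bidirectional relative to DMSO.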

Read-out in experiment [13]: Glutathione S-Transferase (GSTA2), GSTA2 (gene 2939)
In words: LTEA_HepaRG_GSTA2: Life Technologies and Expression Analysis (LTEA) Assay for Glutathione S-Transferase (GSTA2) using HepaRG (AID 2283497). The essentials:
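qRT-PCR readout of GSTA2 transcript, normalized to three housekeeping genes, fitted bidirectionally against 0.5% DMSO baseline. Differentiated HepaRG cells received compound for 48 h at 8 concentrations (top 100 uM, half-log steps).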

Read-out in experiment [14]: Ezrin (EZR), EZR (gene 7430)
In words: LTEA_HepaRG_EZR: Life Technologies and Expression Analysis (LTEA) Assay for Ezrin (EZR) using HepaRG (AID 2283491). The essentials: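 Read-out is EZR transcript level by qRT-PCR, normalized to three housekeeping genes and fitted bidirectionally against the DMSO control. Human HepaRG cells received test chemicals for 48 h at eight half-log concentrations up to 100 uM in 0.5% DMSO.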

Active and inactive are the calls of the source. How the source made its calls: active means hit-call score of the fitted dose curve at least 0.9, where 1 is the maximum; inactive means score below 0.9.

Sequence of Cytochrome P450 3A4 (Homo sapiens) (P08684 whole entry, looked up): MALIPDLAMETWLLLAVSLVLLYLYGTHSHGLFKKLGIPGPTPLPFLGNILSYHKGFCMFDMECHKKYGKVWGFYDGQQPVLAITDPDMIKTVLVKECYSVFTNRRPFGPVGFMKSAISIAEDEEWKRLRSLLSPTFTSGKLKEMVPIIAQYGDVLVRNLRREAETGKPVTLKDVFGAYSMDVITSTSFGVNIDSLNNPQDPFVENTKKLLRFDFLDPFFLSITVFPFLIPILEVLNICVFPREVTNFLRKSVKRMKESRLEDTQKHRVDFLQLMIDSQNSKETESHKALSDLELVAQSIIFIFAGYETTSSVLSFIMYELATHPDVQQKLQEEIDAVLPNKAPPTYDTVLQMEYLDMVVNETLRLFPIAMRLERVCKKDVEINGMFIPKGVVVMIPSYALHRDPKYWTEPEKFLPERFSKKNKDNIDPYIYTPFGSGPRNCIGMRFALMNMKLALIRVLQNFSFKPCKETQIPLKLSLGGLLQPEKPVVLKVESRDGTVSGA
Sequence of Cytochrome P450 3A7 (Homo sapiens) (P24462 whole entry, looked up): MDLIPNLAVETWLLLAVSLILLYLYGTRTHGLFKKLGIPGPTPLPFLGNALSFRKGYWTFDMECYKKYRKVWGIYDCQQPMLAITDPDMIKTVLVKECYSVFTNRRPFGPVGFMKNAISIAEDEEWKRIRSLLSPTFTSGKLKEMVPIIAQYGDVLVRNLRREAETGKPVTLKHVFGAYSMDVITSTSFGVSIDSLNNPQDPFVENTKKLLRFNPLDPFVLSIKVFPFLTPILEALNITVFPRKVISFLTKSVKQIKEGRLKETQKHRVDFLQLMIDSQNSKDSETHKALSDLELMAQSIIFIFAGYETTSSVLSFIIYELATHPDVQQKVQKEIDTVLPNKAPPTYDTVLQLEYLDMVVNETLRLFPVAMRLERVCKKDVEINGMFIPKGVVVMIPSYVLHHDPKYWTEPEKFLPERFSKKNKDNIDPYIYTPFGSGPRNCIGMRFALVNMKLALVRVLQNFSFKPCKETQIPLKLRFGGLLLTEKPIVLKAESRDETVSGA

As for `COc1nc(NC(C)C)nc(NC(C)C)n1`, the AC50 is 6.01 µM (active) in experiment [1], 37 µM (active) with CYP2E1 (gene 1571), 7.19 µM (active) in [2] and 23.1 µM (active) in experiment [7]. The outcome (in the experiment with CYP2C8 (gene 1558); in the experiment with CYP2C9 (gene 1559); with CYP4A11 (gene 1579); in experiment [3]; in experiment [4]; in experiment [5]) was inactive. Further, the compound was called inactive (in experiment [6]; with CYP3A5 (gene 1577); in [8]; in experiment [9]; in experiment [10]; in [11]). In addition, in experiment [12], the outcome was inactive.
As to `C#CCOS(=O)OC1CCCCC1Oc1ccc(C(C)(C)C)cc1` (configuration not stated), the AC50 in experiment [1] is 26.6 µM (active); with CYP2C8 (gene 1558) it was 29.9 µM (active); with CYP2C9 (gene 1559) it was 25.6 µM (active); in the experiment with CYP2E1 (gene 1571), 22.6 µM (active); with CYP4A11 (gene 1579), 25.9 µM (active); in experiment [2], 28.8 µM (active). Moreover, the AC50 in experiment [3] was 15.2 µM (active); in experiment [4], 29.4 µM (active); in [6], 29.5 µM (active); with CYP3A5 (gene 1577), 30.1 µM (active); in [7], 18.7 µM (active); in experiment [9], 26.6 µM (active). In addition, the AC50 is 28.2 µM (active) in experiment [10], 12.7 µM (active) in experiment [11] and 9.92 µM (active) in experiment [12]. The compound was called inactive in [5] and in experiment [8].
In the case of `Oc1ccccc1-c1ccccc1`, the compound was called inactive (in experiment [1]; with CYP2C8 (gene 1558); with CYP2C9 (gene 1559); in the experiment with CYP2E1 (gene 1571); with CYP4A11 (gene 1579); in [2]). Also, the compound was called inactive in experiment [3], in experiment [4], in [5], in [6], in experiment [7] and in experiment [8]. The compound was classed as inactive in experiment [9], in experiment [13], in [10], in experiment [11] and in experiment [12].
In the case of `CCON=C(CC)C1=C(O)CC(c2c(C)cc(C)cc2C)CC1=O` (configuration not stated), the half-maximal activity concentration (AC50) is 29.5 µM (active) in [1]; 50 µM (active) with CYP2C8 (gene 1558); 43.6 µM (active) in the experiment with CYP2E1 (gene 1571); 25 µM (active) with CYP4A11 (gene 1579); 18.9 µM (active) in [8]. The outcome (with CYP2C9 (gene 1559); in experiment [3]; in [4]; in [5]; in [14]; with CYP3A5 (gene 1577)) was inactive. For the same compound, the compound was called inactive in experiment [7], in [9], in [10], in experiment [11] and in [12].

As a reminder, the AC50 is the midpoint of the concentration-response curve, whichever way the signal moves.
